Test results reported in PubChem BioAssay (NCATS).
Inconclusive results are not listed. Where a call stands in place of a potency, no number is given. Activity calls are given as the source filed them. The call rests on the fitted dose curve; in most records, active means well fitted inhibition curve with a large enough effect; inconclusive means small, poorly fitted or top-dose-only effect; inactive means flat fitted curve, though single readings scatter.

assay: P-glycoprotein substrates identified in KB-8-5-11 adenocarcinoma cell line, qHTS therapeutic library screen (AID 1346987); conditions: KB-8-5-11 (P-gp overexpressing) viability, CellTiter-Glo, 72 h; series mostly up to 44.5 µM; further: nearly all actives have a fitted effect of over 65% in size
Outline: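 Compounds are pinned in dose-response onto KB-8-5-11 cells (500 cells/well, colchicine-free medium) and left 72 h at 37 degree C. CellTiter-Glo luminescence then yields AC50 values.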

SMILES	Potency	activity change, negative = cytotoxicity	outcome
CC(C)(O)C(O)C(=O)OCc1ccc(O[C@@H]2O[C@H](CO)[C@@H](O)[C@H](O)[C@H]2O)cc1 (stereo partly specified)	inactive	–	–
CC(C)(C)NS(=O)(=O)c1ccc(-c2ccc3[nH]nc(N)c3c2)cc1	inactive	–	–
CO[C@@H]1[C@]2(O)C(=O)N3/C=C\C(C)(C)c4[nH]c5ccccc5c4/C=C\3C(=O)N2[C@]23[C@H](CO)C(C)(C)N2c2ccccc2[C@]13O	inactive	–	–
CC(=O)/C=C/C1(O)C(C)=CC(=O)CC1(C)C (stereo unspecified)	inactive	–	–
COc1ccc(/C=C/C(=O)N2CCCC2)cc1	inactive	–	–
CC(C)(O)C1CCC2(C)CCCC(C)(O)C2C1 (stereo unspecified)	inactive	–	–
CC1=C2C(=O)C=C(CO)C2[C@H]2OC(=O)[C@H](C)[C@@H]2[C@@H](OC(=O)Cc2ccc(O)cc2)C1 (stereo partly specified)	inactive	–	–
C[C@@H]1O[C@@H](O[C@H]2[C@H](OC(=O)[C@]34CCC(C)(C)C[C@H]3C3=CCC5[C@@]6(C)CC[C@H](O[C@@H]7O[C@H](CO[C@@H]8OC[C@H](O)[C@H](O)[C@H]8O)[C@@H](O)[C@H](O)[C@H]7O)C(C)(C)C6CC[C@@]5(C)[C@]3(C)C[C@H]4O)OC[C@@H](O)[C@@H]2O)[C@H](O)[C@H](O[C@@H]2OC[C@](O)(CO)[C@H]2O)[C@H]1O[C@@H]1OC[C@H](O)[C@H](O[C@@H]2OC[C@@H](O)[C@H](O)[C@H]2O)[C@H]1O (stereo partly specified)	–	5.27% [at 9.29 µM] (inactive)	–
O=C(/C=C/c1ccccc1)O[C@@H]1[C@@H](CO)O[C@@](CO)(O[C@H]2O[C@H](CO)[C@@H](O)[C@H](O)[C@H]2O)[C@H]1O	inactive	–	–
COc1cccc2c1c(O)c(C(=O)N(C)c1ccc(C(F)(F)F)cc1)c(=O)n2C	inactive	–	–
CC(C)Oc1ccc(-c2nc(-c3cccc4c3CCC4NCCC(=O)O)no2)cc1C#N (stereo unspecified)	inactive	–	–
CCC(C)/C=C(C)/C=C/C1=CC2=C(Cl)C(=O)C(C)(OC(C)=O)C(=O)C2=CN1C(CCCN=C(N)N)C(=O)O (stereo unspecified)	inactive	–	–
CCCCC(=O)N1c2ccccc2NC2=C(C(=O)CCC2)C1c1ccccc1Cl (stereo unspecified)	inactive	–	–
O=C(Nc1cc(-c2ccccc2)nn1-c1ccccc1)c1ccc([N+](=O)[O-])cc1	inactive	–	–
C/C=C(\C)C(=O)OC[C@H]1O[C@@H](O[C@H]2[C@@H](O[C@H]3O[C@H](CO)[C@@H](O)[C@H](O)[C@H]3O[C@@H]3O[C@H](CO)[C@@H](O)[C@H](O)[C@H]3O)O[C@H](COC(=O)/C(C)=C/C)[C@@H](O)[C@@H]2O)[C@H](O)[C@@H](O)[C@@H]1O	–	–	inactive [at 9.29 µM]
CC1(C)CC[C@]2(C(=O)O[C@@H]3O[C@H](CO)[C@@H](O)[C@H](O)[C@H]3O)CC[C@]3(C)C(=CCC4[C@@]5(C)CC[C@H](O[C@H]6O[C@H](CO)[C@@H](O)[C@H](O[C@@H]7O[C@H](CO)[C@@H](O)[C@H](O)[C@H]7O)[C@H]6O)C(C)(C)C5CC[C@]43C)[C@@H]2C1 (stereo partly specified)	–	4.26% [at 9.29 µM] (inactive)	–
C[C@@H]1CC[C@]2(C(=O)O)CC[C@]3(C)C(=CCC4[C@@]5(C)C[C@@H](O)[C@H](O)[C@@](C)(CO)C5CC[C@]43C)C2[C@H]1C (stereo partly specified)	inactive	–	–
C=C(C)[C@@H]1CC[C@]2(CO)CC[C@]3(C)[C@H](CC[C@@H]4[C@@]5(C)CC[C@H](O)C(C)(C)[C@@H]5CC[C@]43C)[C@@H]12	inactive	–	–
C=C1CCC2[C@@](C)(C(=O)O)CCC[C@@]2(C)[C@@H]1CCc1ccoc1 (stereo partly specified)	inactive	–	–
CC(=O)O[C@@H]1CC2C(C)(C)C(=O)C=C[C@]2(C)C2CC[C@]3(C)C(=CC(=O)[C@@H]3c3ccoc3)[C@@]21C (stereo partly specified)	inactive	–	–
CN1CCc2cc(Cl)c(O)cc2[C@@H](c2cccc3c2OCC3)C1	inactive	–	–
C[C@@H]1O[C@@H](O[C@H]2[C@@H]3C=CO[C@@H](O[C@@H]4O[C@H](CO)[C@@H](O)[C@H](O)[C@H]4O)[C@@H]3[C@@]3(CO)O[C@@H]23)[C@H](OC(=O)/C=C/c2ccc(O)cc2)[C@H](O)[C@H]1O	inactive	–	–
O=C(O)CC/C=C\C[C@H]1CO[C@@H](c2ccccc2Cl)O[C@H]1c1ccccc1O	inactive	–	–
C/C=C1/C[N+](C)([O-])C2Cc3c([nH]c4ccccc34)C(=O)CC1C2C(=O)OC (stereo unspecified)	inactive	–	–
O=C(O)C[C@H]1CCC(=O)[C@@H]1C/C=C\CCO	inactive	–	–
COc1cc(/C=C/C(=O)OC[C@H]2O[C@@H](OC3OC=C(C(=O)O)C4C(O)CC(C)(O)C34)[C@H](O)[C@@H](O)[C@@H]2O)cc(OC)c1O (stereo partly specified)	inactive	–	–
